KB-V1 MDR tox: qHTS assay for MDR1-selective chemotherapeutics: Primary screen using the drug-selected MDR subline cells KB-V1; KB-V1 MDR cells viability, CellTiter-Glo, 72 h; Potency, µM (doses to about 46.1 µM), most hits filed as cytotoxic; 400,000 compounds, 3.4% hits; AID 1347076, 2019; note: nearly all actives have a fitted effect of over 60% in size
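In this primary screen, KB-V1 cells overexpressing P-gp are incubated with library compounds (lowest to highest concentration) for 72 h at 37 degrees C before a luminescent ATP viability read.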
DRD3 antagonist: qHTS of D3 Dopamine Receptor Antagonist: qHTS; D3R cells, DiscoveRx beta-arrestin luminescence, antagonist mode; hits give low values; max response, negative = inhibition, %; D(3) dopamine receptor (Homo sapiens), P35462; AID 652054, 2013; 360,000 compounds, 2.5% hits; in the data active = max response below about -50%; inconclusive = no clear call, values can overlap the other calls
Target sequence (P35462 whole entry, looked up): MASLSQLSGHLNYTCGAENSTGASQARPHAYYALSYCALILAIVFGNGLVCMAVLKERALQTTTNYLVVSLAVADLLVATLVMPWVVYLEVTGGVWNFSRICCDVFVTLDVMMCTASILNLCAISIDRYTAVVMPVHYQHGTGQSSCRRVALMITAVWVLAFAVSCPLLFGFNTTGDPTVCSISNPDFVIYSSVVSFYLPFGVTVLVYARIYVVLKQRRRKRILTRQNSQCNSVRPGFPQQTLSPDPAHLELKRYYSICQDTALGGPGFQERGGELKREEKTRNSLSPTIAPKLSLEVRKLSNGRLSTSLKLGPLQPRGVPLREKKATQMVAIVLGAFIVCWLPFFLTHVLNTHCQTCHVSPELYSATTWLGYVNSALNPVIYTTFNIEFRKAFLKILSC
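Cells expressing the human receptor were seeded at 1500 cells/well, incubated overnight at 37 degrees C in 5% CO2, then exposed to library compounds with dopamine controls for 90 minutes at 37 degrees C before luminescent detection.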
DRD3 agonist: qHTS of D3 Dopamine Receptor Agonist: qHTS; AID 652048, 2013; D(3) dopamine receptor (Homo sapiens), P35462; max activation, %; 410,000 compounds, 0.58% hits; D3R DiscoveRx beta-arrestin cells, luminescence, 90 min; in the data active = max activation above about 30%
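Cells at 1500/well, incubated overnight, then treated with pinned compounds (dopamine as control) for 90 min at 37 degrees C. DiscoveRx reagent added for 30 - 60 minutes at room temperature; luminescence read.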
MCF10A rereplic: A quantitative high throughput screen for small molecules that induce DNA re-replication in MCF 10a normal breast cells; MCF 10A DNA re-replication, Hoechst nuclear intensity, 48 h; Potency, µM (titrated, usually from 46.1 µM), hits mostly activators; 350,000 compounds, 2.9% hits; AID 624296, 2012; note: nearly all actives have a fitted effect of over 50% in size
SW480 rerep: A quantitative high throughput screen for small molecules that induce DNA re-replication in SW480 colon adenocarcinoma cells | AID 624297, 2012 | Potency, µM (top dose mostly 46.1 µM), most hits filed as activators | SW480 DNA re-replication, Hoechst DNA content imaging, 48 h | 340,000 compounds, 1.8% hits; note: nearly all actives have a fitted effect of over 55% in size
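250 cells/well; 23 nL cpd via pin tool; 48 hr, 37 C, 5% CO2; Hoechst 40 min; imager read of total nuclear intensity, ex 405/em 500-530 nm.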
KB-3-1 tox: qHTS assay for MDR1-selective chemotherapeutics: Primary screen using the parental adenocarcinoma cell KB-3-1; KB-3-1 viability, CellTiter-Glo ATP luminescence, 72 h; Potency, µM (doses to about 46.1 µM), hits mostly cytotoxic; 400,000 compounds, 1.4% hits; AID 1347075, 2019; note: nearly all actives have a fitted effect of over 60% in size
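Cells are dispensed, compounds pinned in, plates held at 37 °C for 72 h, then CellTiter-Glo is added and luminescence read after 10 minutes. Cell line: parental KB-3-1 in phenol-red-free DMEM, 10% FBS.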
Large screens that a line does not name were inactive; ! = not confirmed by another sample. Sampled rows, rich in hits. Any-hit rate of the full collection: about 8.9%. Unless noted, calls come from the whole dose curve; as a rule, active = well fitted curve in the direction sought with a large enough effect; inconclusive = small, poorly fitted or top-dose-only effect, or another doubt; inactive = no such curve, though single readings can be large; an effect the other way counts as inactive or inconclusive.

Cc1ccc2c(Cl)cc(Cl)c(O)c2n1	DRD3 antagonist -110, MCF10A rereplic 21µM, SW480 rerep 10µM
C[N+]12CCC(CC1)C(=C(c1ccccc1)c1ccccc1)C2	KB-3-1 tox inconclusive
CN1CCN(c2nccc3c2ncn3C)CC1	DRD3 antagonist -64.0
CCCCOP(=O)(OCCCC)C(Nc1ccc(C(=O)OCC)cc1)c1ccncc1 (configuration not stated)	MCF10A rereplic inconclusive
Brc1ccc2c(c1)-n1nncc1CN(CC1CCCCC1)C2	DRD3 antagonist inconclusive (no result: MCF10A rereplic, SW480 rerep)
N#Cc1cn(C2OC(CO)C(O)C2O)c2ncnc(N)c12 (configuration not stated)	KB-V1 MDR tox inconclusive, KB-3-1 tox 0.0073µM
CC[C@@H](C)[C@H](C(CC(=O)N1CCCC1[C@@H](OC)[C@H](C)C(=O)N[C@H](Cc1ccccc1)c1nccs1)OC)N(C)C(=O)[C@H](NC(=O)[C@@H](C(C)C)N(C)C)C(C)C (some centres not stated)	KB-V1 MDR tox 0.18µM, SW480 rerep 0.082µM, KB-3-1 tox inconclusive
CCCN(CCC)C(=O)Cc1c(-c2ccc(Cl)cc2)nc2ccc(Cl)cn12	none (no result: KB-V1 MDR tox, DRD3 antagonist, MCF10A rereplic, SW480 rerep, KB-3-1 tox)
Cc1cc(/C=C2\C(=O)NC(=O)N(c3ccc(Cl)cc3)C2=O)c(C)n1-c1sc2c(c1C#N)CCCC2	none
CC(C)=CCN1CC[C@@]2(C)c3cc(O)ccc3C[C@@H]1C2C (some centres not stated)	DRD3 antagonist -58
O=C1C(=O)c2ccccc2-c2ccccc21	KB-V1 MDR tox 4.1µM, DRD3 antagonist -67, MCF10A rereplic inconclusive, SW480 rerep inconclusive, KB-3-1 tox 5.2µM
COC(=O)c1ccc(NC(=O)CSc2nc3ccc(N4C(=O)C5C6C=CC(C6)C5C4=O)cc3s2)cc1 (configuration not stated)	KB-V1 MDR tox 21µM, MCF10A rereplic inconclusive, KB-3-1 tox 21µM
CC1CCC(C(C)C)C(OC(=O)Cn2c(COc3ccccc3)[n+](C)c3ccccc32)C1 (configuration not stated)	MCF10A rereplic inconclusive, KB-3-1 tox 23µM
CC[C@]1(O)CC[C@H]2[C@@H]3CCC4=CCCC[C@@H]4[C@H]3CC[C@@]21C	MCF10A rereplic inconclusive, SW480 rerep 24µM (no result: KB-V1 MDR tox, DRD3 antagonist, KB-3-1 tox)
COc1ccc(NC(=O)c2cn(CCC#N)nc2-c2ccc(OC)c(OC)c2)cc1	MCF10A rereplic 6.51µM
COc1ccc(CCN(C)Cc2ccc(F)cc2F)cc1OC	DRD3 antagonist -77.1
C[C@@H]1CC2C3CC=C4C[C@@H](O)CC[C@]4(C)C3CC[C@]2(C)[C@H]1O (some centres not stated)	KB-V1 MDR tox inconclusive, KB-3-1 tox inconclusive
Nc1ccc2c3c(cccc13)-c1ccccc1-2	DRD3 agonist 30.0, MCF10A rereplic 2.91µM, SW480 rerep 9.2µM
COc1cc2c(c(OC)c1OC)-c1ccc(OC)c(=O)cc1C(NC(C)=O)CC2 (configuration not stated)	MCF10A rereplic inconclusive, SW480 rerep inconclusive, KB-3-1 tox 0.0073µM
CN(Cc1ccc(OC(F)F)cc1)Cc1nc2c(Br)cc(Br)cc2c(=O)[nH]1	SW480 rerep inconclusive
O=C1C=CC2C3C(=O)N(c4ccccc4)C(=O)C3C1N2Cc1ccccc1 (configuration not stated)	KB-V1 MDR tox 18.4µM, MCF10A rereplic inconclusive, SW480 rerep 3.66µM, KB-3-1 tox inconclusive
Cc1ccc(C=C2C(Cl)=C(Cl)C(Cl)=C2Cl)cc1	KB-V1 MDR tox inconclusive, MCF10A rereplic inconclusive, SW480 rerep inconclusive, KB-3-1 tox inconclusive
Cc1ccc(C2C(=O)NC(=O)NC2=O)cc1	SW480 rerep 18µM
COc1ccc(/C=N\NC(=O)c2cccc(F)c2)cc1COc1ccccc1	KB-V1 MDR tox inconclusive, MCF10A rereplic inconclusive, SW480 rerep 1.5µM
O=C1CC[C@@]2(O)C3Cc4ccc(O)c5c4C2(CCN3CC2CC2)[C@H]1O5 (some centres not stated)	none (no result: KB-V1 MDR tox, DRD3 antagonist, DRD3 agonist, KB-3-1 tox)
CCc1nc(SC)ncc1C(=O)Nc1ccc(Cl)cc1C(=O)c1ccccc1	none (no result: DRD3 antagonist, MCF10A rereplic, SW480 rerep)
C[C@]12CC[C@H]3[C@@H](CC[C@@]45O[C@@H]4C(O)=C(C#N)C[C@]35C)[C@@H]1CC[C@@H]2O	none (no result: KB-V1 MDR tox, DRD3 antagonist, MCF10A rereplic, SW480 rerep, KB-3-1 tox)
Nc1nc(O)c(-c2ccccc2)o1	none (no result: KB-V1 MDR tox, DRD3 antagonist, DRD3 agonist, KB-3-1 tox)
CN1C[C@H](CNC(=O)OCc2ccccc2)C[C@@H]2c3cccc4c3c(cn4C)C[C@H]21	DRD3 antagonist -117, MCF10A rereplic 23µM, SW480 rerep 23µM
CCOc1cc2c(cc1OCC)-n1cccc1C(c1ccc(C(C)C)cc1)NC2 (configuration not stated)	KB-V1 MDR tox inconclusive, MCF10A rereplic 18µM, SW480 rerep inconclusive, KB-3-1 tox inconclusive
O=C(CN1CCCCC1)NNC(=O)c1cccc(Br)c1	DRD3 antagonist -80
O=c1c2ccccc2nc(/C=C\c2ccc(F)cc2)n1-c1ccccc1F	KB-3-1 tox inconclusive (no result: DRD3 antagonist, MCF10A rereplic, SW480 rerep)
Cc1cc(N2CCCC2)ccc1C=C(C#N)C#N	none
CN1CCN(c2ncnc3ccc(Br)cc23)CC1	none
CC1(C)C[C@H]2C=C(C=O)[C@]3(C=O)C[C@]3(C)[C@H]2C1	DRD3 antagonist inconclusive, MCF10A rereplic 2.1µM, SW480 rerep 9.2µM, KB-3-1 tox inconclusive
CN1CCN(/N=C/c2c(O)n(C)c(=O)n(C)c2=O)CC1	SW480 rerep inconclusive
CN(C)c1c([N+](=O)[O-])cc(N2C(=O)C=CC2=O)cc1[N+](=O)[O-]	MCF10A rereplic 13µM, SW480 rerep 16µM, KB-3-1 tox inconclusive
CC(=O)O[C@H]1C[C@H](O[C@H]2[C@@H](O)C[C@H](O[C@H]3[C@@H](O)C[C@H](OC4CC[C@@]5(C)[C@H](CC[C@@H]6[C@@H]5CC[C@]5(C)[C@@H](C7=CC(=O)OC7)CC[C@]65O)C4)O[C@@H]3C)O[C@@H]2C)O[C@H](C)[C@H]1O[C@@H]1O[C@H](CO)[C@@H](O)[C@H](O)[C@H]1O (some centres not stated)	none (no result: KB-V1 MDR tox, DRD3 antagonist, MCF10A rereplic, SW480 rerep, KB-3-1 tox)
NC(=O)c1ncn(C2OC(CO)C(O)C2O)n1 (configuration not stated)	none (no result: KB-V1 MDR tox, DRD3 antagonist, DRD3 agonist, KB-3-1 tox)
c1ccc(OCc2ccc(CCCN3CCOCC3)cc2)cc1	MCF10A rereplic 24µM!
C[C@]12CC[C@@H](O)CC1=CCC1C2CC[C@@]2(C)C1CC[C@@H]2N (some centres not stated)	MCF10A rereplic inconclusive, SW480 rerep inconclusive
O=C(c1cccs1)c1cn(Cc2ccccc2Cl)c2ccccc12	KB-V1 MDR tox 7.3µM

Screening data from PubChem BioAssay.
